Inconclusive results are not listed. Where a call stands in place of a potency, no number is given. A number with no mark means an inactive call. The source made the active and inactive calls. The call rests on the fitted dose curve; in most records, active means well fitted inhibition curve with a large enough effect; inconclusive means small, poorly fitted or top-dose-only effect; inactive means no such curve, though single readings can be large or run the other way. Where a SMILES comes first, the peptide text is derived from it. [ ]: non-standard residue; d: D form.
Experiments:
[1] = test system: Zika virus NS2B-NS3 protease (unlinked complex); experiment: Primary screen GU Rhodamine qHTS for Zika virus inhibitors: Unlinked NS2B-NS3 protease assay (AID 1347159); further: nearly all actives have a fitted effect of over 60% in size
Outline: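 Unlinked NS2B/NS3, 25 nM; Rhod110 peptide, 1.5 microM; compounds, up to 114 microM. Reaction run 15 min at RT in 10 mM Tris-HCl pH 8.0, 0.01% Tween 20; kinetic fluorescence change fitted with a 4-parameter Hill model.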

[2] = test system: Zika virus NS2B-NS3 protease (linked construct); experiment: Primary screen NINDS Rhodamine qHTS for Zika virus inhibitors (AID 1347160); further: nearly all actives have a fitted effect of over 55% in size
Outline: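 Single-chain NS2B-NS3 protease, 25 nM, pH 8.0; compounds preincubated 15 min. Activity: Rhodamine110 release from 1.5 microM substrate over 15 min, room temperature, data fitted to 4-parameter Hill.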

Structure (SMILES) | Potency [1] | Potency [2] | activity change, negative = inhibition [1] | activity change, negative = inhibition [2]
COC(=O)C1=C[C@@H](O)[C@@H](O)[C@H](O[C@@H]2O[C@H](COC(=O)/C=C/c3ccccc3)[C@@H](O)[C@H](O)[C@H]2O)C1 | inactive | inactive | – | –
COc1ccc(/C=C/C(=O)O[C@@H]2[C@@H](OC(C)=O)[C@@H](OC(C)=O)[C@H](O[C@H]3[C@@H]4C=CO[C@@H](O[C@@H]5O[C@H](CO)[C@@H](O)[C@H](O)[C@H]5O)[C@@H]4[C@@]4(CO)O[C@@H]34)O[C@H]2C)cc1O | inactive | inactive | – | –
CC1(C)CC[C@]2(C(=O)O)CC[C@]3(C)C(=CCC4[C@@]5(C)C[C@@H](O)[C@H](O)C(C)(C)C5CC[C@]43C)[C@@H]2[C@@H]1O (some centres not stated) | inactive | inactive | – | –
CO[C@@H]1COCC[C@@H]1N[C@@H]1CC[C@@](C(=O)N2CCc3ncc(C(F)(F)F)cc3C2)(C(C)C)C1 | inactive | inactive | – | –
CC(=O)c1c(C)cc(O[C@@H]2O[C@H](CO)[C@@H](O)[C@H](O)[C@H]2O)cc1O | inactive | inactive | – | –
CC(C)(O)C1=CCC23COC(C2)C(O)(C(=O)O)CCC13 (configuration not stated) | inactive | inactive | – | –
CC(=O)N[C@H](Cc1ccc(O)cc1)C(=O)N[C@H](CCCN=C(N)N)C(=O)N[C@H](Cc1ccccc1)C(N)=O (Ac-[dY]-[dR]-[dF]-NH2) | inactive | inactive | – | –
C[C@@H]1O[C@@H](O[C@H]2[C@H](OC(=O)[C@]34CCC(C)(C)C[C@H]3C3=CCC5[C@@]6(C)C[C@H](O)[C@H](O[C@@H]7O[C@H](CO[C@@H]8OC[C@H](O)[C@H](O)[C@H]8O)[C@@H](O)[C@H](O)[C@H]7O)C(C)(C)C6CC[C@@]5(C)[C@]3(C)C[C@H]4O)OC[C@@H](O)[C@@H]2O)[C@H](O)[C@H](O[C@@H]2OC[C@](O)(CO)[C@H]2O)[C@H]1O[C@@H]1OC[C@H](O)[C@H](O[C@@H]2OC[C@@H](O)[C@H](O)[C@H]2O)[C@H]1O (some centres not stated) | – | – | 12.7% [at 19.1 µM] | 22.5% [at 10.7 µM]
C[C@@H]1O[C@@H](O[C@@H]2[C@@H](O)[C@H](O[C@@H]3[C@@H](O)[C@@H](O)[C@H](O[C@H]4[C@H](OC(=O)[C@]56CCC(C)(C)C[C@H]5C5=CCC7[C@@]8(C)C[C@H](O)[C@H](O[C@@H]9O[C@@H](C)[C@H](O)[C@@H](O)[C@H]9O)[C@@](C)(CO)C8CC[C@@]7(C)[C@]5(C)C[C@H]6O)O[C@H](C)[C@H](O)[C@@H]4O)O[C@H]3C)OC[C@H]2O)[C@H](O)[C@H](O)[C@H]1O (some centres not stated) | – | – | -9.55% [at 19.1 µM] | 4.29% [at 10.7 µM]
CC(C)[C@H]1CCC(CO)=C[C@@H]1/C=C(\CO)C(=O)O | inactive | inactive | – | –
CC1=CC2(O)/C=C/C(C)(O)CC(O)/C=C/C(=O)OC23C(=O)NC(CC(C)C)C3C1C (configuration not stated) | inactive | inactive | – | –
OC[C@H]1O[C@@H](n2cnc3c2NC=NC[C@H]3O)C[C@@H]1O | inactive | inactive | – | –
COc1cc(/C=C/C(=O)OC2CC(OC(C)=O)C(OC(C)=O)C3C2CCC2C(=O)OC(c4ccoc4)CC23C)ccc1O[C@@H]1O[C@H](CO)[C@@H](O)[C@H](O)[C@H]1O (some centres not stated) | inactive | inactive | – | –
O=C(O)c1n[nH]c2c1C[C@H]1C[C@@H]21 | inactive | inactive | – | –
CC1CC(O)CC(C)(C)C1(O)CCO (configuration not stated) | inactive | inactive | – | –
CO[C@@]12CC3[C@@H]([C@@H](O)[C@@H](OC(C)=O)C4[C@](C)(COC(C)=O)CCC[C@]34C)[C@@H](C)C1=CC(=O)O2 (some centres not stated) | inactive | inactive | – | –
CCn1c2ccccc2c2cc(CNC)ccc21 | inactive | inactive | – | –
C[C@]12CCC(=O)C=C1[C@@H](O)C[C@@H]1[C@@H]2[C@@H](O)C[C@@]2(C)[C@H]1CC[C@]2(O)C(=O)CO | inactive | inactive | – | –
OCC1=CC[C@@H]2C=CO[C@@H](O[C@@H]3O[C@H](CO)[C@@H](O)[C@H](O)[C@H]3O)[C@H]12 | inactive | inactive | – | –
CC1CCC2(C(=O)OC3OC(CO)C(O)C(O)C3O)CCC3(C)C(=CCC4C5(C)CC(O)C(O)C(C)(C(=O)O)C5CCC43C)C2C1(C)O (configuration not stated) | inactive | inactive | – | –
CC(=O)O[C@@H]1C[C@@]23C[C@@]24CC[C@H](OC2OC[C@@H](O)[C@H](O)[C@H]2O)C(C)(C)[C@@H]4CC[C@H]3[C@]2(C)CC3OC4(C[C@@H](C)C3[C@@]12C)OCC1(C)OC14 (some centres not stated) | inactive | inactive | – | –

Source: PubChem BioAssay (NCATS)
